VDR inh: inhibitors of human vitamin D receptor | P11473 | VDR-SRC2-3 peptide fluorescence polarization, 2 h | AID 504847 | actives 0.93% (n = 400,000) | Potency, µM, without a hit: max response, negative = inhibition, usual class: inhibitors; note: % is set by controls: 0 for no effect and ±100 for the full control effect
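VDR–SRC2-3 interaction, FP format. Cmpds 23 nl via pintool, brief spin, 2 h ambient incubation.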
G9a inh: G9a (human) methyltransferase inhibition | actives 8.8% (n = 350,000) | G9a H3K9 monomethylation, AlphaScreen, 2 h | Q96KQ7 | Potency, µM (series often up to 102 µM), inactives show top-dose activity, negative = inhibition, usual class: inhibitors; note: % is set by controls: 0 for no effect and ±100 for the full control effect; nearly all actives have a fitted effect of over 75% in size
Target sequence (Q96KQ7 913-1193 limits assumed): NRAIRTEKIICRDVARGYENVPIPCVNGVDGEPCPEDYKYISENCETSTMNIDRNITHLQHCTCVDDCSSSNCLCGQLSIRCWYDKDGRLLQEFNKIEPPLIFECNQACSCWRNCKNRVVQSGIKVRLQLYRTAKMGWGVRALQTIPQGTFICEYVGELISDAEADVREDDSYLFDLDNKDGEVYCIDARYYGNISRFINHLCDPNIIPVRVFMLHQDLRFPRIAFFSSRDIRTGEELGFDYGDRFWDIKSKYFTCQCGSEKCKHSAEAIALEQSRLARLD
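Signal arises when biotinylated H3K9 peptide, once monomethylated, bridges streptavidin donor and antibody-captured acceptor beads. Enzyme at 20 nM was preincubated 15 min with test compounds; peptide 500 nM and SAM 20 uM then reacted for 2 h.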
PLK1 PBD inh: blocks phosphopeptide binding to human PLK1 polo-box domain. P53350. Plk1 PBD binding of FITC phosphopeptide, fluorescence polarization. Potency, µM, for inactives: max response, negative = inhibition, actives largely listed as inhibitors. actives 2.8% (n = 360,000). AID 720504; note: series mostly up to about 57 µM; % is set by controls: 0 for no effect and ±100 for the full control effect; nearly all actives have a fitted effect of over 65% in size
JMJD2A Tudor inh: JMJD2A Tudor domain (human) inhibition; AlphaScreen JMJD2A-Tudor / H3K4me3 peptide binding; O75164; Potency, µM (titrated, usually from 114 µM), inactives show at the highest dose activity change, negative = inhibition, usual class: inhibitors; actives 4.4% (n = 390,000); AID 504339; note: % is set by controls: 0 for no effect and ±100 for the full control effect; nearly all actives have a fitted effect of over 50% in size
HP1b binding inh: blocks HP1-beta chromodomain binding to methylated histone tails; P83916; AlphaScreen HP1-beta / biotin-H3K9me3 peptide binding; Potency, µM (top dose mostly 114 µM), for the others: at the highest dose activity change, negative = inhibition, most hits filed as inhibitors; actives 0.56% (n = 390,000); note: nearly all actives have a fitted effect of over 70% in size
Target sequence (P83916 whole entry, looked up): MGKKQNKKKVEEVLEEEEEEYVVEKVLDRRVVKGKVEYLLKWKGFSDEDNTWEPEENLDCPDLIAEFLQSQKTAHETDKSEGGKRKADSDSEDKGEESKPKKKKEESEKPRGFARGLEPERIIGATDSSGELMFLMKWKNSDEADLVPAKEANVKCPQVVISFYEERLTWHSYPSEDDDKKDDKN
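Compound inhibition of the preformed complex between 50 nM HP1-beta and 50 nM biotinylated H3K9me3 peptide was read by AlphaScreen. Buffer was PBS pH 7.4 with 0.01% Tween-20. Incubations ran 30 min at room temperature, with 10 ug/mL donor/acceptor beads.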
BAZ2B block: blocks human BAZ2B | AlphaScreen BAZ2B-H3K14Ac peptide displacement | Potency, µM (series often up to 114 µM), for the others: at the top dose activity change, negative = inhibition, actives largely listed as inhibitors | actives 4.4% (n = 360,000) | AID 504333; note: % is set by controls: 0 for no effect and ±100 for the full control effect; nearly all actives have a fitted effect of over 60% in size
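Protein-peptide AlphaScreen: BAZ2B 50 nM, b-H3K14Ac 50 nM, 1x PBS pH 7.4 + 0.01% Tween-20. Preincubation 30 min RT; cpd 30 min RT (top 110 uM); beads 20 min RT, light-protected.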
Starred values were filed as active, the others as inactive; ? = inconclusive; . = not tested or not shown; [ ] = dose if it differs, or a comment. Sampled rows, rich in hits. Any-hit rate of the full collection: about 11%. Calls come from the whole dose curve; as a rule, active = well fitted curve in the direction sought with a large enough effect; inconclusive = small, poorly fitted or top-dose-only effect, or another doubt; inactive = no such curve, though single readings can be large; an effect the other way counts as inactive or inconclusive. Potency is the fitted concentration of half-maximal effect.

SMILES | VDR inh | G9a inh | PLK1 PBD inh | JMJD2A Tudor inh | HP1b binding inh | BAZ2B block
COc1cc(F)c(S(=O)(=O)N2CCCN(S(=O)(=O)c3ccc(NC(C)=O)cc3)CC2)c(F)c1 | . | . | . | -27% | . | .
CCOc1ccc(S(=O)(=O)NCCC(=O)NCC(c2ccco2)N2CCCCC2)cc1 (stereo unspecified) | 7% | 16%[12.7 µM] | -6% | -14% | 21% | 7%
CCCc1cc(=O)n2[nH]c(SCc3ccc(Cl)cc3)nc2n1 | -24% | 0% | -14% | -12% | 57% | 2%
N#Cc1c(Cl)c(Cl)c2nnc(-c3ccc(Br)cc3)n2c1Cl | . | 13µM* | . | . | . | 56µM*
CCn1cc(C2C(C(=O)Nc3cc(C)ccn3)=C(C)NC3=C2C(=O)CC(C)(C)C3)c(C)n1 (stereo unspecified) | -6% | 28% | 7% | -11% | 28% | -3%
CS(=O)(=O)n1c2ccccc2c(=O)n1-c1ccccc1CCl | . | . | -13% | . | . | .
CC1CC(C)CN(C(=O)CCNS(=O)(=O)c2ccc3c(c2)CCC(=O)N3)C1 (stereo unspecified) | -14% | 7% | 6% | -3% | 25% | -1%
Cc1cc(C)cc(NC(=O)C(OC(=O)C2=COCCO2)c2ccccc2)c1 (stereo unspecified) | 6% | 25µM* | -3% | -14% | 14% | -36%
CCOc1ccccc1NC(=O)CSc1nnc(N)s1 | 6% | -5%[59 µM] | . | -20% | 22% | -6%
O=C(COC(=O)c1cc2ccccc2oc1=O)Nc1cccc(S(=O)(=O)N2CCCCCC2)c1 | -14% | 21%[59 µM] | -11% | -11% | 6% | 5%
CCN(CC)c1ncnc2sc(C(=O)N3CCN(c4ccc(OC)cc4)CC3)c(C)c12 | 15% | 14µM* | -13% | ? | -8% | -2%
COc1cccc(/C=C2\CC(C)Cc3c2nc2ccccc2c3C(=O)O)c1OC (stereo unspecified) | 2% | 50µM* | -17% | 10% | 44% | -13%
Cc1cc(C)c(NC(=S)N(CCN(C)C)Cc2cccs2)c(C)c1 | 9% | -4%[59 µM] | -5% | -29% | 19% | -36%
Cc1ccc(OCC(=O)NC(=S)Nc2cccc(NC(=O)c3ccc(Cl)cc3Cl)c2)cc1 | 3% | 11%[59 µM] | -7% | -10% | 10% | 7%
Cc1csc(NC(=O)c2cc(-c3ccccc3)nc3ccccc23)n1 | 9% | 71µM* | 5% | -32% | -9% | -33%
CCNc1nc(NCC)n2c(SCc3ccc(F)cc3)nnc2n1 | -7% | 10µM* | -12% | -14% | 4% | 8%
CCc1ccc(-n2c(CCC(=O)O)ccc2-c2ccc(F)cc2)cc1 | -29% | 10µM* | . | ? | ? | ?
COC(=O)CNC(=O)/C=C/c1cc(Br)ccc1OC | 9% | -32% | -8% | -3% | 40% | -4%
Cc1ccccc1N(CC(=O)N1CCN(c2ccccc2)CC1)S(C)(=O)=O | -11% | 50µM* | -21% | -18% | 23% | -4%
Cc1ccc(CNc2ncnc3ccc(-c4ccc5c(c4)OCO5)cc23)o1 | . | . | . | 45µM* | . | .
COC(CN1C(=O)C(=O)/C(=C(/O)c2ccccc2)C1c1ccccn1)OC (stereo unspecified) | 11% | 50µM* | -1% | -1% | 31% | -36%
COC(=O)c1ccccc1OCCOc1ccccc1C(=O)OC | -18% | -3%[59 µM] | -1% | -2% | 36% | 7%
O=C(CNCc1ccc(Cl)cc1)N1CCc2ccccc2C1 | 7% | -4% | -9% | 22µM* | -34% | ?
COc1cc2c(cc1OC)C(COc1ccc(C(C)C)cc1)N(C(=O)c1ccc(S(=O)(=O)N3CCCC3)cc1)CC2 (stereo unspecified) | 4% | -34%[59 µM] | . | -25% | 10% | -19%
Cn1c(=O)c2c(nc(NC(Cc3ccccc3)C(=O)O)n2Cc2ccccc2)n(C)c1=O (stereo unspecified) | ? | 56µM* | -14% | -23% | 22% | ?
CCN1CCN(CCCNC(=O)c2ccc3c(c2)NC(=O)/C(=C\c2cccc(C)c2)S3)CC1 | -5% | 35µM* | -3% | ? | 15% | ?

Screening data (PubChem)
